Source: the supplement of paper PMC10646978
± gives the standard deviation.

Experiments:
Details in all cases: modulator concentration 10 µM
[1] = tested on: RAW-Dual (murine macrophage reporter line); test: NF-kB reporter (SEAP) activity fold change vs agonist alone; higher = enhanced NF-kB activity
Outline: (§1)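 RAW-Dual murine macrophage reporter cells were plated at 50 000 per well in 384-well plates, pin-transferred compound to 10 μM final, and pre-incubated for 1 hour at 37 °C before a PRR agonist was added and the cells incubated overnight. NF-κB activity was read from supernatant SEAP with QUANTI-Blue at 620 nm absorbance, and IRF activity from Lucia luciferase with QUANTI-Luc by luminescence. Each signal was expressed as fold change by dividing by the mean agonist-only control on the same plate. Two replicate plates were averaged, with errors obtained by propagation.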

[2] = tested on: RAW-Dual (murine macrophage reporter line); test: IRF reporter (Lucia luciferase) activity fold change vs agonist alone; higher = enhanced IRF activity
Outline: as §1

[3] = tested on: RAW-Dual (murine macrophage reporter line); test: viability score (confluency relative to resting cells, overnight) (fraction); higher = more viable, active = viable (0.7 or more)
Outline: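 Two confluency masks, generated with IncuCyte software over all imaged wells, were applied to IncuCyte images of RAW-Dual macrophages. The cells, in 384-well plates, had been exposed overnight to 10 μM final compound. The viability score is confluency as a fraction of resting cells, and a compound met the cutoff only with both masks above 70% of resting cells.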

[4] = agonist: CpG ODN 1826 0.5 ug/mL

| SMILES | NF-kB reporter [1, 4] | NF-kB reporter ([1]; agonist: LPS 0.1 ug/mL) | NF-kB reporter ([1]; agonist: MPLA […]) | IRF reporter ([2]; agonist: 3'3'-cGAMP 10 ug/mL) | IRF reporter ([2]; agonist: LPS 0.1 ug/mL) | IRF reporter ([2]; agonist: MPLA […]) | viability score [3] |
| --- | --- | --- | --- | --- | --- | --- | --- |
| CCCC(=O)c1ccc(N2CCN(C)CC2)c(F)c1 | 0.956 ± 0.097 | 0.876 ± 0.1 | 0.906 ± 0.088 | 1.02 ± 0.056 | 1.22 ± 0.17 | 1.27 ± 0.24 | 1.03 (active) |
| CC(C)=CCOc1c2occc2cc2ccc(=O)oc12 | 1.13 ± 0.27 | 0.823 ± 0.064 | 0.957 ± 0.088 | 1.09 ± 0.047 | 1.47 ± 0.17 | 1.58 ± 0.21 | 0.95 (active) |
| COc1ccc(N2C(=O)C(=Cc3ccc(OCc4ccc(F)cc4)c(OC)c3)C(=O)NC2=S)cc1 | 1.08 ± 0.11 | 1.04 ± 0.085 | 0.932 ± 0.057 | 0.919 ± 0.042 | 1.02 ± 0.062 | 1.05 ± 0.13 | 1.01 (active) |
| CC(=O)CC(c1ccccc1)c1c(OC(C)=O)c2ccccc2oc1=O (configuration not stated) | 0.865 ± 0.059 | 0.925 ± 0.11 | 0.779 ± 0.1 | 0.908 ± 0.03 | 1.3 ± 0.1 | 1.14 ± 0.19 | 1 (active) |
| ClC(Cl)=C(c1ccc(Cl)cc1)c1ccc(Cl)cc1 | 1.14 ± 0.36 | 1.03 ± 0.068 | 1.07 ± 0.11 | 0.961 ± 0.055 | 1.12 ± 0.12 | 1.25 ± 0.12 | 0.714 (active) |
| CC(C)c1ccc2c(c1O)CCC1C3=C(CCC21C)C(=O)OC3 (configuration not stated) | 0.921 ± 0.072 | 0.815 ± 0.11 | 0.986 ± 0.093 | 0.939 ± 0.029 | 1.11 ± 0.19 | 1.23 ± 0.26 | 1.03 (active) |
